Assay results taken from the supplement of paper PMC6124720.
Values without a mark were called inactive.

What follows are molecules tested on Pseudogymnoascus destructans 20631-21 (assay: growth activity index (DuctApe, 0 = no growth, 9 = maximal growth) (index 0-9); higher = more fungal growth (less inhibition), active = 0 or less; extreme values may be limits of the assay). Conditions: concentration level (1-4, increasing; Biolog proprietary): 4; temperature: 13 °C; YPD.
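Note: biolog Phenotype Microarray plates PM21–25, OD595 followed daily over 11 days, growth curves converted to index, mean of two independent experiments.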

Question: With `Cc1cc(N)c2ccccc2[n+]1CCCCCCCCCC[n+]1c(C)cc(N)c2ccccc21` [Dequalinium chloride] (Biolog plate: PM23) as the molecule, how does the growth activity index read?
Answer: Its growth activity index is 1.

Question: How did the growth activity index turn out when `N=C(N)c1ccccc1` [Benzamidine] (Biolog plate: PM22) was run?
Answer: The growth activity index was 0 (active).

Question: `O=NO` [Sodium Nitrite] (Biolog plate: PM23) was tested. Which growth activity index did it give?
Answer: The growth activity index was 1.33.

Question: For `NC[C@@H]1O[C@H](O[C@H]2[C@@H](O)[C@H](O[C@@H]3[C@@H](O)[C@H](N)C[C@H](N)[C@H]3O[C@H]3O[C@H](CN)[C@@H](O)[C@H](O)[C@H]3N)O[C@@H]2CO)[C@H](N)[C@@H](O)[C@@H]1O` [Neomycin] (Biolog plate: PM21), which growth activity index is on record?
Answer: The growth activity index was 1.25.

Question: How did the growth activity index turn out when `O=C(O)CCC(=O)O` [Succinic acid] (Biolog plate: PM25) was run?
Answer: Its growth activity index is 3.

Question: `NC(N)=NCCC[C@H](N)C(=O)NO` [L-Arginine hydroxamate] (Biolog plate: PM22) was tested. Which growth activity index did it give?
Answer: Its growth activity index is 0.667.

Question: With `O=C(O)CN(CCOCCOCCN(CC(=O)O)CC(=O)O)CC(=O)O` (Biolog plate: PM24) as the molecule, how does the growth activity index read?
Answer: The growth activity index was 4.

Question: `NC[C@H]1O[C@H](O[C@H]2[C@H](O)[C@@H](O[C@H]3O[C@H](CO)[C@@H](O)[C@H](N)[C@H]3O)[C@H](N)C[C@@H]2N)[C@H](O)[C@@H](O)[C@@H]1O` [Kanamycin] (Biolog plate: PM25) was tested. Which growth activity index did it give?
Answer: The growth activity index was 4.33.

Question: With `[Cl][Pd][Cl]` [Palladium(II) Chloride] (Biolog plate: PM25) as the molecule, how does the growth activity index read?
Answer: The growth activity index was 5.

Question: Which growth activity index does the source give for `CSc1ccc2c(c1)N(CCC1CCCCN1C)c1ccccc1S2` (stereo not given) [Thioridazine] (Biolog plate: PM24) here?
Answer: Its growth activity index is 1.33.

Question: `C[C@@H]1[C@H](O)[C@@H](C)/C=C/C=C/C=C/C=C/C=C/C=C/C=C/[C@H](O[C@@H]2O[C@H](C)[C@@H](O)[C@H](N)[C@@H]2O)C[C@@H]2O[C@](O)(C[C@@H](O)C[C@@H](O)[C@H](O)CC[C@@H](O)C[C@@H](O)CC(=O)O[C@H]1C)C[C@H](O)[C@H]2C(=O)O` [Amphotericin B] (Biolog plate: PM24) was tested. Which growth activity index did it give?
Answer: The growth activity index was 0 (active).

Question: How did the growth activity index turn out when `NC(N)=S` [Thiourea] (Biolog plate: PM21) was run?
Answer: Its growth activity index is 0 (active).

Question: `[Cl][Co][Cl]` [Cobalt (II) chloride] (Biolog plate: PM23) was tested. Which growth activity index did it give?
Answer: Its growth activity index is 1.

Question: For `c1ccc(-c2nn(-c3ccccc3)[n+](-c3cccc4ccccc34)n2)cc1` [Tetrazolium violet] (Biolog plate: PM25), which growth activity index is on record?
Answer: Its growth activity index is 2.

Question: For `O=c1cn[nH]c(=O)[nH]1` [6-Azauracil] (Biolog plate: PM24), which growth activity index is on record?
Answer: Its growth activity index is 2.67.

Question: Which growth activity index does the source give for `Nc1[nH]c(=O)ncc1F` [5-Fluorocytosine] (Biolog plate: PM25) here?
Answer: The growth activity index was 4.

Question: `c1ccc(-c2ccccn2)nc1` [2,2`-Dipyridyl] (Biolog plate: PM21) was tested. Which growth activity index did it give?
Answer: The growth activity index was 5.25.

Question: For `[Cl][Mn][Cl]` [Manganese chloride] (Biolog plate: PM21), which growth activity index is on record?
Answer: Its growth activity index is 4.5.

Question: How did the growth activity index turn out when `OB(O)O` [Boric acid] (Biolog plate: PM22) was run?
Answer: Its growth activity index is 0 (active).

Question: How did the growth activity index turn out when `CN(C)[C@@H]1C(O)=C(C(N)=O)C(=O)[C@@]2(O)C(O)=C3C(=O)c4c(O)ccc(Cl)c4[C@@](C)(O)[C@H]3C[C@@H]12` [Chlortetracycline] (Biolog plate: PM24) was run?
Answer: Its growth activity index is 7.

Question: Which growth activity index does the source give for `N[C@H](CO)C(=O)O` [D-Serine] (Biolog plate: PM22) here?
Answer: Its growth activity index is 4.

Question: With `CC(C)Cc1ccc(C(C)C(=O)O)cc1` (stereo not given) [Ibuprofen] (Biolog plate: PM25) as the molecule, how does the growth activity index read?
Answer: Its growth activity index is 5.

Question: For `NO` [Hydroxylamine] (Biolog plate: PM23), which growth activity index is on record?
Answer: The growth activity index was 0 (active).

Question: With `O=P(O)(O)OP(=O)(O)O` [Sodium pyrophosphate] (Biolog plate: PM24) as the molecule, how does the growth activity index read?
Answer: Its growth activity index is 4.

Question: How did the growth activity index turn out when `CCCCCCCCCCCC[N+](C)(C)C` [Dodecyltrimethyl ammonium bromide] (Biolog plate: PM21) was run?
Answer: Its growth activity index is 1.

Question: Which growth activity index does the source give for `[Na+].[O]=[V](=[O])[O-]` [Sodium metavanadate] (Biolog plate: PM22) here?
Answer: Its growth activity index is 3.67.

Question: With `[Cl-].[Li+]` [Lithium chloride] (Biolog plate: PM22) as the molecule, how does the growth activity index read?
Answer: Its growth activity index is 0 (active).

Question: With `O=C(O)/C=C/c1ccccc1` [Cinnamic acid] (Biolog plate: PM25) as the molecule, how does the growth activity index read?
Answer: The growth activity index was 5.

Question: With `O=C([O-])c1ccccc1O.[Na+]` [Sodium Salicylate] (Biolog plate: PM25) as the molecule, how does the growth activity index read?
Answer: The growth activity index was 4.

Question: How did the growth activity index turn out when `[Cl][Cu][Cl]` [Cupric chloride] (Biolog plate: PM23) was run?
Answer: Its growth activity index is 6.
